Data as given in PubChem BioAssay AID1159580 (chemical genetic matrix, 2015).
Among all 5,500 compounds or so, about 2,000 (36%) were called active. About 18% were inconclusive and are not listed. This is one part of the list. A number with no mark means an inactive call. No stated cut-off is given here; in the data, active means normalized growth mostly below about 0.91 (no sharp cut-off); inconclusive means no clear call, values can overlap the other calls; inactive means mostly above about 0.92.

Assay: chemical genetic growth profiling, strain panel (AID 1159580);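 further: tested at 20 µM; growth read once vehicle control cultures reached saturation at 30 °C; 1 = growth at the plate median or of vehicle wells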
Conditions: growth OD
[1] = S. cerevisiae deletion strains, locus YDL101C, strain DUN1, stronger effect = lower value
[2] = S. cerevisiae deletion strains, locus YHR030C, strain SLT2, stronger effect = lower value
[3] = S. cerevisiae deletion strains, locus YAL013W, strain DEP1, stronger effect = lower value
[4] = S. cerevisiae deletion strains, locus YBR229C, strain ROT2, stronger effect = lower value
[5] = S. cerevisiae deletion strains, locus YDR150W, strain NUM1, stronger effect = lower value
[6] = S. cerevisiae deletion strains, locus YEL061C, strain CIN8, stronger effect = lower value
[7] = S. cerevisiae deletion strains, locus YGR078C, strain PAC10, stronger effect = lower value
[8] = S. cerevisiae deletion strains, locus YHR087W, strain rtc3, stronger effect = lower value
[9] = S. cerevisiae deletion strains, locus YJL187C, strain SWE1, stronger effect = lower value
[10] = S. cerevisiae deletion strains, locus YJR043C, strain POL32, stronger effect = lower value
[11] = S. cerevisiae deletion strains, locus YJR075W, strain HOC1, stronger effect = lower value
[12] = S. cerevisiae deletion strains, locus YLR039C, strain RIC1, stronger effect = lower value
[13] = S. cerevisiae deletion strains, locus YLR058C, strain SHM2 (second series), stronger effect = lower value
[14] = S. cerevisiae deletion strains, locus YLR085C, strain ARP6, stronger effect = lower value
[15] = S. cerevisiae deletion strains, locus YLR262C, strain YPT6, stronger effect = lower value
[16] = S. cerevisiae deletion strains, locus YML094W, strain GIM5, stronger effect = lower value
[17] = S. cerevisiae deletion strains, locus YMR219W, strain ESC1, stronger effect = lower value
[18] = S. cerevisiae deletion strains, locus YMR263W, strain SAP30, stronger effect = lower value
[19] = S. cerevisiae deletion strains, locus YMR307W, strain GAS1, stronger effect = lower value
[20] = S. cerevisiae deletion strains, locus YNL153C, strain GIM3, stronger effect = lower value
[21] = S. cerevisiae deletion strains, locus YNL298W, strain CLA4 (second series), stronger effect = lower value
[22] = S. cerevisiae deletion strains, locus YNL322C, strain KRE1, stronger effect = lower value
[23] = S. cerevisiae deletion strains, locus YNR030W, strain Alg12, stronger effect = lower value
[24] = S. cerevisiae deletion strains, locus YPL055C, strain LGE1, stronger effect = lower value
[25] = S. cerevisiae deletion strains, locus YPL241C, strain CIN2, stronger effect = lower value
[26] = S. cerevisiae deletion strains, locus YPR135W, strain CTF4, stronger effect = lower value
[27] = S. cerevisiae strains, strain wild type, stronger effect = lower value

SMILES: O=C(Nc1cc(C(F)(F)F)cc(C(F)(F)F)c1)C(Cl)(Cl)Cl
- normalized growth (S. cerevisiae deletion strains, locus YAR019C, strain CDC15, stronger effect = lower value): 0.964
- normalized growth (S. cerevisiae deletion strains, locus YBL105C, strain PKC1, stronger effect = lower value): 0.958
- normalized growth (S. cerevisiae deletion strains, locus YBR135W, strain CKS1, stronger effect = lower value): 0.962
- normalized growth (S. cerevisiae deletion strains, locus YBR136W, strain MEC1, stronger effect = lower value): 0.965
- normalized growth (S. cerevisiae deletion strains, locus YBR160W, strain CDC28, stronger effect = lower value): 0.969
- normalized growth (S. cerevisiae deletion strains, locus YDL017W, strain CDC7, stronger effect = lower value): 0.959
- normalized growth (S. cerevisiae deletion strains, locus YDL028C, strain MPS1, stronger effect = lower value): 0.966
- normalized growth [1]: 0.97
- normalized growth (S. cerevisiae deletion strains, locus YDL108W, strain KIN28, stronger effect = lower value): 0.957
- normalized growth (S. cerevisiae deletion strains, locus YDL132W, strain cdc53, stronger effect = lower value): 0.955
- normalized growth (S. cerevisiae deletion strains, locus YDL214C, strain PRR2, stronger effect = lower value): 0.919
- normalized growth (S. cerevisiae deletion strains, locus YDR052C, strain DBF4, stronger effect = lower value): 0.964
- normalized growth (S. cerevisiae deletion strains, locus YDR054C, strain cdc34, stronger effect = lower value): 0.948
- normalized growth (S. cerevisiae deletion strains, locus YDR226W, strain ADK1, stronger effect = lower value): 0.959
- normalized growth (S. cerevisiae deletion strains, locus YDR477W, strain SNF1, stronger effect = lower value): 0.921
- normalized growth (S. cerevisiae deletion strains, locus YER123W, strain YCK3, stronger effect = lower value): 0.878
- normalized growth (S. cerevisiae deletion strains, locus YER133W, strain GLC7, stronger effect = lower value): 0.918
- normalized growth (S. cerevisiae deletion strains, locus YFL009W, strain cdc4, stronger effect = lower value): 0.951
- normalized growth (S. cerevisiae deletion strains, locus YFL029C, strain CAK1, stronger effect = lower value): 0.962
- normalized growth (S. cerevisiae deletion strains, locus YFR003C, strain YPI1, stronger effect = lower value): 0.955
- normalized growth (S. cerevisiae deletion strains, locus YFR019W, strain FAB1, stronger effect = lower value): 0.957
- normalized growth (S. cerevisiae deletion strains, locus YFR028C, strain CDC14, stronger effect = lower value): 0.962
- normalized growth (S. cerevisiae deletion strains, locus YGR040W, strain KSS1, stronger effect = lower value): 0.929
- normalized growth (S. cerevisiae deletion strains, locus YGR052W, strain FMP48, stronger effect = lower value): 0.911
- normalized growth (S. cerevisiae deletion strains, locus YGR092W, strain DBF2, stronger effect = lower value): 0.879
- normalized growth [2]: 0.829 (active)
- normalized growth (S. cerevisiae deletion strains, locus YHR079C, strain IRE1, stronger effect = lower value): 0.843
- normalized growth (S. cerevisiae deletion strains, locus YHR082C, strain KSP1, stronger effect = lower value): 0.932
- normalized growth (S. cerevisiae deletion strains, locus YHR205W, strain SCH9, stronger effect = lower value): 0.815
- normalized growth (S. cerevisiae deletion strains, locus YIL147C, strain SLN1, stronger effect = lower value): 0.96
- normalized growth (S. cerevisiae deletion strains, locus YJL095W, strain BCK1, stronger effect = lower value): 0.828
- normalized growth (S. cerevisiae deletion strains, locus YJL128C, strain PBS2, stronger effect = lower value): 0.883
- normalized growth (S. cerevisiae deletion strains, locus YJL157C, strain FAR1, stronger effect = lower value): 0.932
- normalized growth (S. cerevisiae deletion strains, locus YJR016C, strain ILV3, stronger effect = lower value): 0.956
- normalized growth (S. cerevisiae deletion strains, locus YJR066W, strain TOR1 (second series), stronger effect = lower value): 0.947
- normalized growth (S. cerevisiae deletion strains, locus YJR066W, strain TOR1, stronger effect = lower value): 0.955
- normalized growth (S. cerevisiae deletion strains, locus YKL048C, strain ELM1, stronger effect = lower value): 0.931
- normalized growth (S. cerevisiae deletion strains, locus YKL067W, strain YNK1, stronger effect = lower value): 0.932
- normalized growth (S. cerevisiae deletion strains, locus YKL101W, strain HSL1, stronger effect = lower value): 0.918
- normalized growth (S. cerevisiae deletion strains, locus YKL193C, strain SDS22, stronger effect = lower value): 0.95
- normalized growth (S. cerevisiae deletion strains, locus YKL203C, strain TOR2, stronger effect = lower value): 0.969
- normalized growth (S. cerevisiae deletion strains, locus YLR113W, strain HOG1, stronger effect = lower value): 0.853 (active)
- normalized growth (S. cerevisiae deletion strains, locus YLR133W, strain CKI1, stronger effect = lower value): 0.934
- normalized growth (S. cerevisiae deletion strains, locus YLR403W, strain SFP1, stronger effect = lower value): 0.916
- normalized growth (S. cerevisiae deletion strains, locus YML070W, strain DAK1, stronger effect = lower value): 0.891
- normalized growth (S. cerevisiae deletion strains, locus YMR001C, strain CDC5, stronger effect = lower value): 0.963
- normalized growth (S. cerevisiae deletion strains, locus YMR205C, strain PFK2 (second series), stronger effect = lower value): 0.926
- normalized growth (S. cerevisiae deletion strains, locus YMR277W, strain FCP1, stronger effect = lower value): 0.956
- normalized growth (S. cerevisiae deletion strains, locus YNL006W, strain LST8, stronger effect = lower value): 0.974
- normalized growth (S. cerevisiae deletion strains, locus YNL020C, strain ARK1, stronger effect = lower value): 0.92
- normalized growth (S. cerevisiae deletion strains, locus YNL161W, strain CBK1, stronger effect = lower value): 0.957
- normalized growth (S. cerevisiae deletion strains, locus YNL183C, strain NPR1, stronger effect = lower value): 0.913
- normalized growth (S. cerevisiae deletion strains, locus YNL207W, strain RIO2, stronger effect = lower value): 0.955
- normalized growth (S. cerevisiae deletion strains, locus YNL222W, strain SSU72, stronger effect = lower value): 0.967
- normalized growth (S. cerevisiae deletion strains, locus YNL307C, strain MCK1 (second series), stronger effect = lower value): 0.869
- normalized growth (S. cerevisiae deletion strains, locus YOL078W, strain AVO1, stronger effect = lower value): 0.961
- normalized growth (S. cerevisiae deletion strains, locus YOL136C, strain PFK27, stronger effect = lower value): 0.89
- normalized growth (S. cerevisiae deletion strains, locus YOR061W, strain CKA2, stronger effect = lower value): 0.96
- normalized growth (S. cerevisiae deletion strains, locus YOR119C, strain RIO1, stronger effect = lower value): 1
- normalized growth (S. cerevisiae deletion strains, locus YOR231W, strain MKK1, stronger effect = lower value): 0.896
- normalized growth (S. cerevisiae deletion strains, locus YOR329C, strain SCD5, stronger effect = lower value): 0.959
- normalized growth (S. cerevisiae deletion strains, locus YPL031C, strain PHO85, stronger effect = lower value): 0.904
- normalized growth (S. cerevisiae deletion strains, locus YPL153C, strain RAD53, stronger effect = lower value): 0.889
- normalized growth (S. cerevisiae deletion strains, locus YPL204W, strain HRR25, stronger effect = lower value): 0.879
- normalized growth (S. cerevisiae deletion strains, locus YPL209C, strain IPL1, stronger effect = lower value): 0.964
- normalized growth (S. cerevisiae deletion strains, locus YPL256C, strain CLN2, stronger effect = lower value): 0.77 (active)
- normalized growth (S. cerevisiae deletion strains, locus YPR025C, strain CCL1, stronger effect = lower value): 0.969
- normalized growth (S. cerevisiae deletion strains, locus YPR106W, strain ISR1, stronger effect = lower value): 0.958
- normalized growth (S. cerevisiae deletion strains, locus YPR111W, strain DBF20, stronger effect = lower value): 0.941
- normalized growth (S. cerevisiae deletion strains, strain NNK1, stronger effect = lower value): 0.96
- normalized growth (S. cerevisiae deletion strains, strain TSCII, stronger effect = lower value): 0.957

SMILES: CCOC(=O)C(O)(c1ccc(N)c(C)c1)C(F)(F)F (stereo unspecified)
- normalized growth [3]: 0.995
- normalized growth [4]: 1
- normalized growth [1]: 0.996
- normalized growth [5]: 0.928
- normalized growth [6]: 0.988
- normalized growth [7]: 0.992
- normalized growth [2]: 0.953
- normalized growth [8]: 1.02
- normalized growth [9]: 1
- normalized growth [10]: 0.925
- normalized growth [11]: 0.991
- normalized growth [12]: 0.988
- normalized growth [13]: 1.01
- normalized growth [14]: 0.996
- normalized growth [15]: 1.02
- normalized growth [16]: 0.991
- normalized growth [17]: 0.982
- normalized growth [18]: 0.999
- normalized growth [19]: 0.946
- normalized growth (S. cerevisiae deletion strains, locus YNL128W, strain TEP1, stronger effect = lower value): 1.01
- normalized growth [20]: 0.993
- normalized growth [21]: 1
- normalized growth [22]: 1
- normalized growth [23]: 1.01
- normalized growth [24]: 0.935
- normalized growth [25]: 0.996
- normalized growth [26]: 0.982
- normalized growth [27]: 0.981

SMILES: O=C(Nc1cc(C(F)(F)F)cc(C(F)(F)F)c1)C(c1ccccc1)C1CCCC1 (stereo unspecified)
- normalized growth [3]: 1.02
- normalized growth [4]: 1.01
- normalized growth [1]: 1.02
- normalized growth [5]: 1.02
- normalized growth [6]: 0.969
- normalized growth [7]: 1.03
- normalized growth [2]: 1.06
- normalized growth [8]: 1
- normalized growth [9]: 1.02
- normalized growth [10]: 1.01
- normalized growth [11]: 1.03
- normalized growth [12]: 1.04
- normalized growth [13]: 1
- normalized growth [14]: 1.01
- normalized growth [15]: 0.998
- normalized growth [16]: 1.02
- normalized growth [17]: 1
- normalized growth [18]: 1.02
- normalized growth [19]: 1.04
- normalized growth [20]: 1.01
- normalized growth [21]: 1.03
- normalized growth [22]: 1.01
- normalized growth [23]: 1.01
- normalized growth [24]: 1.03
- normalized growth [25]: 1.03
- normalized growth [26]: 1.01
- normalized growth [27]: 1
